Measurements published in PubChem BioAssay (EPA / NIEHS).
The source made the active and inactive calls. The calls were made as follows: active = hit-call score of the fitted dose curve at least 0.9, where 1 is the maximum; inactive = score below 0.9.

These compounds were tested against CCAAT/enhancer-binding protein beta (Homo sapiens) (UniProt P17676) (assay: ATG_C_EBP_CIS: Attagene CIS-FACTORIAL HepG2 Assay for human CCAAT/Enhancer Binding Protein (C/EBP) beta (AID 2282927)). Conditions: HepG2 Attagene cis-factorial transcription factor reporter; actives raise or lower the signal.
Sequence of CCAAT/enhancer-binding protein beta (Homo sapiens) (P17676 whole entry, looked up): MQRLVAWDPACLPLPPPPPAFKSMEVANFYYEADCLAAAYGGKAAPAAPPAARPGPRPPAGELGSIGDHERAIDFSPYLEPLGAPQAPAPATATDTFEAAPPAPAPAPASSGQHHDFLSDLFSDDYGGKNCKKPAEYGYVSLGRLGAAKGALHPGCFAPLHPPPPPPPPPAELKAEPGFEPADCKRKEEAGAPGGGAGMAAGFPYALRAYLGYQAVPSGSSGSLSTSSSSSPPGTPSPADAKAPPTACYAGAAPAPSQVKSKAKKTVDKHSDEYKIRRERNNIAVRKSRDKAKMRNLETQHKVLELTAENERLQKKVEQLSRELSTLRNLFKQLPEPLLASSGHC
Method: ATG_CIS is a cell-based, multiplexed-readout assay that uses HepG2, a human liver cell line, with measurements taken at 24 hours after chemical dosing in a 24-well plate.ATG_C_EBP_CIS is one of 52 assay component(s) measured or calculated from the ATG_CIS assay. It is designed to make measurements of mRNA induction, a form of inducible reporter, as detected with fluorescence intensity signals by Reverse transcription polymerase chain reaction (RT-PCR) and Capillary electrophoresis technology.Data from the assay component ATG_C_EBP_CIS was analyzed into 1 assay endpoint. This assay endpoint, ATG_C_EBP_CIS, was analyzed with bidirectional fitting relative to DMSO as the negative control and baseline of activity. Using a type of inducible reporter, measures of mRNA for gain or loss-of-signal activity can be used to understand the reporter gene at the transcription factor-level as they relate to the gene CEBPB. Furthermore, this assay endpoint can be referred to as a primary readout, because this assay has produced multiple assay endpoints where this one serves a reporter gene function. To generalize the intended target to other relatable targets, this assay endpoint is annotated to the dna binding intended target family, where the subfamily is basic leucine zipper.
Human liver HepG2 cells are transiently transfected with multiple reporter transcription units (MRTUs) in 6-well plates using FuGene 6 reagent (Roche; 3 ml FuGene/1 mg DNA). The MRTU constructs are regulated by a cis-regulating element (promoter). […] A major difference between the CIS and TRANS system is that in CIS activities of endogenous TFs are measured, whereas the TRANS assay evaluates changes in activities of exogenous, chimeric NR-Gal4 proteins. […] At the end of 24 hour incubation, total RNA was isolated using TriZol reagent (Invitrogen). The isolated RNA is then reverse-transcribed using oligo(dT) primer and Mo-MLV reverse transcriptase (Invitrogen) with DNAse I (Ambion) treatment for 30 min. The one-tenth of the produced cDNA was amplified by PCR using Taq DNA polymerase (Invitrogen) and two reporter sequence-specific primers. The PCR products were fluorescently labeled by primer extension with 6-arboxyfluorescein (6-FAM) 5'-labeled reporter sequence-specific primer (2 min at 95 C, 20 s at 68 C and 10 min at 72 C) and these products were digested with 5U of HpaI (New England Biolabs) for 2h at 37 C. The fragments were purified using Qiaquick PCR columns (Qiagen), analyzed on an ABI 3130xL genetic analyzer (Applied Biosystems) with peak positions identified by using a set of X-rhodamine (ROX)-labeled MapMarker1000 molecular weight standards (BioVentures). The raw capillary electrophoresis data was processed using Attagraph software (Attagene).
`OCCOCCOCCOCCOCCO` was tested, and the outcome was “inactive”. `CCCCCCC1CCCC(=O)O1` (stereo not given) was tested, and the outcome was “inactive”. `CNC(=C[N+](=O)[O-])NCCSCc1csc(CN(C)C)n1` was tested, and the outcome was “inactive”. With `F[B-](F)(F)F` the outcome was “inactive”. With `CN(C)Cc1cc(C(C)(C)C)c(O)c(C(C)(C)C)c1` the outcome was “inactive”. With `CCCCCCCC#N` the outcome was “inactive”. For `Cc1ccccc1S(N)(=O)=O`, the outcome was “inactive”. `c1cc(N(CC2CO2)CC2CO2)ccc1Cc1ccc(N(CC2CO2)CC2CO2)cc1` (stereo not given) was tested, and the AC50 was 99.5 µM (active). With `CCCc1c(OCCCCc2nn[nH]n2)ccc(C(C)=O)c1O` the outcome was “inactive”. In the case of `O=C(CC(C(=O)OC1CCCCC1)S(=O)(=O)O)OC1CCCCC1` (stereo not given), the outcome is reported as “inactive”. With `O=C(OCc1ccccc1)c1ccccc1` the outcome was “inactive”. For `CC(C)CC(=O)O`, the outcome was “inactive”. With `Nc1ccc(S(=O)(=O)Nc2cnc3ccccc3n2)cc1` the outcome was “inactive”. In the case of `O=C(O)c1ccccc1C(=O)O`, the outcome is reported as “inactive”. With `CCCCCC[C@@H](O)C/C=C\CCCCCCCC(=O)O` the AC50 was 77 µM (active). With `NC(=O)c1ccc([N+](=O)[O-])cc1Cl` the outcome was “inactive”. `COc1cccc(OC)c1C(=O)O` was tested, and the outcome was “inactive”. For `CC/C=C\CCO`, the outcome was “inactive”. For `CC(=O)OC(C)(C)Cc1ccccc1`, the outcome was “inactive”. With `COC(=O)CCSCCC(=O)OC` the outcome was “inactive”. In the case of `COC(OC)C(C)c1ccccc1` (stereo not given), the outcome is reported as “inactive”. For `O=[N+]([O-])c1ccccc1C(F)(F)F`, the outcome was “inactive”. For `NC(=O)c1ccc(N)cc1`, the outcome was “inactive”. With `CC(=O)c1nccs1` the outcome was “inactive”. `CC(C)(C)NC(=O)[C@@H]1CN(Cc2cccnc2)CCN1C[C@@H](O)C[C@@H](Cc1ccccc1)C(=O)N[C@H]1c2ccccc2C[C@H]1O` was tested, and the outcome was “inactive”. In the case of `CCCCCCOC(=O)CCCCCCCC(=O)OCCCCCC`, the outcome is reported as “inactive”. `CCCCCC1CCCC(=O)O1` (stereo not given) was tested, and the outcome was “inactive”. `Oc1ccc(Cl)cc1C1CCCC1` was tested, and the outcome was “inactive”. `Oc1cccc2ccccc12` was tested, and the outcome was “inactive”. `CO[Si](CCCNCCN)(OC)OC` was tested, and the outcome was “inactive”. In the case of `Brc1ccc(Oc2ccc(Br)cc2)cc1`, the outcome is reported as “inactive”. `C[Si](C)(C)O[Si](C)(C)O[Si](C)(C)C` was tested, and the outcome was “inactive”. In the case of `CCCCCCCCCCCCCCCCCC[N+](C)(C)C`, the AC50 is reported as 41.1 µM (active). In the case of `CCCC(=O)OC/C=C(\C)CCC=C(C)C`, the outcome is reported as “inactive”. In the case of `CN(C)N=Nc1ccccc1`, the outcome is reported as “inactive”. `O=C(O)c1cc(Cl)cc(Cl)c1O` was tested, and the outcome was “inactive”. In the case of `O=C(C1CCCCC1)N1CC(=O)N2CCc3ccccc3C2C1` (stereo not given), the outcome is reported as “inactive”. `O=C1NC(=O)[C@@H]2CC=CC[C@H]12` was tested, and the outcome was “inactive”. For `COC(=O)/C=C\C(=O)OC`, the outcome was “inactive”. With `CCCC[N+]1(C)CCCC1` the outcome was “inactive”.
